# Most compounds without a hit are left out; they make up all but 3.4% or so of the library.
# MITF primary = MITF inhibitors, primary screen, biochemical, AlphaScreen, human | hit rate 0.91% among 650,000 | AID 1259374, 2018 | inhibition, % at 2.6 µM | Microphthalmia-associated transcription factor (Homo sapiens), O75030 | AlphaScreen MITF homodimerization, bead proximity signal; in the data active = inhibition above about 50%
# FBW7 activator = FBW7 E3 ligase activators, primary screen, biochemical, AlphaScreen, human; F-box/WD repeat-containing protein 7 (Homo sapiens), Q969H0; AlphaScreen FBW7–phospho-cyclin E peptide binding, activator screen; normalized activity (activation), % at 26.1 µM; hit rate 0.13% among 650,000; AID 1259310, 2017; in the data active = normalized activity above about 1.9%;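 also: purified mutant Fbw7 with reduced substrate affinity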
# GPR151 ag = activators of human GPR151, primary screen, cell-based, PathHunter beta-arrestin, luminescence. G-protein coupled receptor 151 (Homo sapiens), Q8TDV0. PathHunter beta-arrestin GPR151 cells. activation, % at 11.2 µM. hit rate 1% among 650,000. AID 1508602, 2020; in the data active = activation above about 4.9%
# Target sequence (Q8TDV0 whole entry, looked up): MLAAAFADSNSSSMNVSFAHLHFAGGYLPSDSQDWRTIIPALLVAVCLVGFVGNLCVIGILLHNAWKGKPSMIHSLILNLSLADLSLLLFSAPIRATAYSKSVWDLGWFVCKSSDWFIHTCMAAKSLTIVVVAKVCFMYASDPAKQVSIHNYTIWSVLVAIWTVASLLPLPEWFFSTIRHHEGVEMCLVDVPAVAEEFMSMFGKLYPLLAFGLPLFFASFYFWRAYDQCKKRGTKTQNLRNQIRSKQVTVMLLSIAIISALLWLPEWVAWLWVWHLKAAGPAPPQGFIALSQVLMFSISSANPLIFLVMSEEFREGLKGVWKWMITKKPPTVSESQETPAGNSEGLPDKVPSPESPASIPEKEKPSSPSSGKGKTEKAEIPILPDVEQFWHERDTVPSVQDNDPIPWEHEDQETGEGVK
# TEAD-YAP block = TEAD-YAP interaction inhibition, primary screen, TEAD-YAP interaction inhibitor project, luminescence, HEK-TIYL cells. hit rate 1.4% among 640,000. inhibition, % at 9.12 µM. TEAD-Gal4/YAP UAS-luciferase luminescence; in the data active = inhibition above about 32%
# GPR151 conf act = GPR151 activators, triplicate retest, confirmation, cell-based, PathHunter beta-arrestin, luminescence. 6,700 tested, under 10 active. activation, % at 11.2 µM. GPR151 PathHunter beta-arrestin cells, 90 min; % of EA-reagent control over plate median. shares compounds with GPR151 ag;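 active = mean percent activation across replicates above the confirmation screen cutoff of 4.91%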
# GPR119 counter = GPR119 activators in beta-arrestin cells, counter-screen for GPR151 activator project, cell-based, PathHunter beta-arrestin, luminescence, triplicate. shares compounds with GPR151 ag. hit rate 0.3% among 6,700. activation, % at 11.2 µM. 90 min; 0 = compound-well median, 100 = enzyme-acceptor control;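 active = mean percent activation in the counterscreen above 29.09%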;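 also: counterscreen on off-target GPR119 to flag nonselective hits from the GPR151 activator screen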
# Hits are given with their value; i = inactive; nt = not tested or not shown.
SMILES,MITF primary,FBW7 activator,GPR151 ag,TEAD-YAP block,GPR151 conf act,GPR119 counter
COc1cc(Nc2ccc(NC(=O)Nc3ccccc3)cc2)nc(C)n1,i,i,7.9,i,i,i
COc1ccc(NC(=O)C2CC3CCCN3C23C(=O)N(C)c2ccccc23)cc1OC (centres undefined),i,i,5.2,i,i,i
O=C(COc1ccccc1)N1C(=O)c2ccccc2S1(=O)=O,i,i,5.2,i,i,i
Cc1ccc(C2=N/C(=C/c3cc(Br)cs3)C(=O)O2)cc1[N+](=O)[O-],i,i,5.1,i,i,i
c1csc(-c2[nH]ncc2CNC2CCCCC2)c1,i,i,5.1,i,i,i
Cc1ccc(NC(=O)c2cccc(F)c2)c([N+](=O)[O-])c1,i,i,8.7,i,i,i
CCOc1ccc(N2CCn3c(SCc4ccc(C(=O)OC)o4)nnc32)cc1,i,i,i,i,nt,nt
Cc1cc(C(=O)N2CCC(Oc3ccc(C(=O)NCCc4ccccc4)cc3)CC2)no1,i,i,i,i,nt,nt
N#Cc1cc2cc3c(cc2nc1SCC(=O)Nc1ccccc1)OCCO3,i,i,i,i,nt,nt
O=C(Nc1ccc(Cl)cc1)c1nn2cccnc2c1Cl,i,i,i,i,nt,nt
O=C(c1ccco1)N1CCN(c2cc(NCCO)c([N+](=O)[O-])c3nonc23)CC1,i,i,i,i,nt,nt
Nc1ccc2c(c1)C(=O)N(c1ccc(O)cc1)C2=O,i,i,i,i,nt,nt
Fc1ccc(Br)cc1C1C=C(c2cccs2)Nc2nnnn21 (centres undefined),i,i,i,i,nt,nt
CCN1/C(=C/c2ccc3cc(OC)ccc3[n+]2CC)Sc2ccc(C3CCCCC3)cc21,i,i,9.3,88,i,i
Cc1ccc(OCc2nc(SCC(=O)N3c4ccccc4NC(=O)C3(C)C)n[nH]2)cc1,i,i,i,i,nt,nt
O=C1CCC(=O)N1c1ccc(N2CC=C(c3ccccc3)CC2)c([N+](=O)[O-])c1,i,i,i,i,nt,nt
CCCN(CCC)CCCNC(=O)C1CCC(=O)N1C(C)C (centres undefined),i,i,i,i,nt,nt
COc1ccc(CNC(=O)CCCc2nc3ccccc3c(=O)[nH]2)cc1,i,i,6.3,i,i,i
O=C(N/N=C/c1cccs1)C1CC(=O)N(c2ccc(Cl)cc2)C1 (centres undefined),i,i,11.8,i,i,i
CS(=O)(=O)NCC1(c2cccs2)CCCC1,i,i,i,i,nt,nt
CCCNc1nc2c(c(=O)[nH]c(=O)n2C)n1CCc1ccc(OC)cc1,i,i,i,i,nt,nt
CCOc1cc(/C=N/N=C2\NC(=O)C(CC(=O)O)S2)ccc1OCc1ccc(F)cc1 (centres undefined),i,i,i,i,nt,nt
COC(=O)C1=C(C)N(c2ccc(OC)cc2)C(=O)/C1=C\c1ccc(Br)cc1,i,i,i,i,nt,nt
CNC(=O)/C(C#N)=C\c1cc(C)n(-c2ccc(N3CCOCC3)cc2)c1C,i,i,i,i,nt,nt
CSc1nsc(NC(=O)Cc2n[nH]c(=O)c3ccccc23)n1,i,i,i,i,nt,nt
SMILES,MITF primary,FBW7 activator,GPR151 ag,TEAD-YAP block,GPR151 conf act,GPR119 counter
COc1cc(C(=O)NCc2cc(-c3ccccc3)on2)cc(OC)c1OC,i,i,6.2,i,i,i
O=C(CSc1ccc(F)cc1)Nc1ccc(Cl)c(N2CCCS2(=O)=O)c1,i,i,12,i,i,i
COc1cccc(NC(=O)c2ccc(-c3ccsc3)nc2N2CCOCC2)c1,i,i,9.3,i,i,i
Cc1cc(Br)ccc1OCC(=O)Nc1ccc(C(N)=O)cc1,i,i,i,i,nt,nt
Cc1sc(NC(=O)CCS(=O)(=O)c2ccc(Cl)cc2)c(C#N)c1C,i,i,5.2,i,i,i
CC(C)=C/C(C)=N/Nc1ccc(S(N)(=O)=O)cc1[N+](=O)[O-],i,i,4.9,i,i,i
O=C(CN(c1ccccc1)S(=O)(=O)c1ccc(F)cc1)NC1CC2CCC1C2 (centres undefined),i,i,i,i,nt,nt
COc1ccc2c(c1)sc(=NC(=O)CS(=O)(=O)c1ccc(F)cc1)n2C,i,i,5.8,i,i,i
CCOc1ccccc1NC(=O)CSc1ccc(-c2ccc(Cl)cc2)nn1,i,i,i,i,nt,nt
Cc1ccc(-c2csc(N3CCN(CC(=O)Nc4ccc([N+](=O)[O-])cc4)CC3)n2)cc1,i,i,7.0,i,i,i
CC(=O)Nc1ccccc1OC(F)F,i,i,7.1,i,i,i
CCN(CC)c1nc(N)c2c(N)nc3c(c2c1C#N)CC(CCl)O3 (centres undefined),i,i,i,i,nt,nt
CCCCCn1c(=S)[nH]c2cc(C(=O)Nc3cccc(C(F)(F)F)c3)ccc2c1=O,i,i,i,i,nt,nt
O=C(COC(=O)c1cccc(S(=O)(=O)NCC(F)(F)F)c1)c1ccccc1,i,i,5.6,i,i,i
C=CCOC(=O)COc1ccc2c(CCC)cc(=O)oc2c1,i,i,5.8,i,i,i
CC(C)(C)NC(=O)NC(=O)COC(=O)CCCN1C(=O)c2cccc3cccc(c23)C1=O,i,i,i,i,nt,nt
COc1cc(NC(=O)c2ccc(-c3ccc(C(=O)N4CCN(C)CC4)cc3)s2)cc(OC)c1OC,i,i,i,i,nt,nt
CC(C)Cc1ccc(C#N)c(SC2CC(=O)N(c3ccccc3)C2=O)n1 (centres undefined),i,i,7.5,i,i,i
CN1CCN(c2ccnc3c(-c4ccc(CO)cc4)cnn23)CC1,i,i,i,i,nt,nt
COc1ccc(CN[C@H]2C[C@H]3C(=O)N[C@H](CC(C)C)C(=O)N3C2)cc1,i,i,5.1,i,i,i
NC(=O)C1CCCc2c1[nH]c1ccc(Cl)cc21 (centres undefined),i,i,i,i,nt,nt
COc1ccc2sc(C)[n+](CC(=O)O)c2c1,i,i,i,i,nt,nt
CCCCCOc1ccc(C(=O)Nc2c(C(N)=O)oc3ccccc23)cc1,i,i,4.9,i,i,i
O=C(CSCc1c(Cl)cccc1Cl)N1CCCCC1,i,i,6.1,i,i,i
CC(C(=O)O/N=C(\N)c1ccncc1)c1ccc([N+](=O)[O-])cc1 (centres undefined),i,i,21,i,i,i
COc1ccc(CN2CCN(C3CCN(Cc4ccccc4)CC3)CC2)cc1OCc1ccccc1,i,i,i,i,nt,nt
COc1ccccc1N1CCN(C(=O)c2sc3ncnc(N4CCN(c5ccccc5)CC4)c3c2C)CC1,i,i,i,i,nt,nt
